Assay outcomes as filed in PubChem BioAssay.
CHRM4 PAM = CHRM4 positive allosteric modulation. activation, % at 3 µM. AID 624126. 0.4% of 360,000 active. P08173. CHO-K1 hM4/Gqi5, Fluo-8 calcium fluorescence, ACh EC20; 0% = ACh EC20, 100% = maximal ACh;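 active = activation above its plate's cutoff, the mean activation of sample wells plus 3 SD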
Target sequence (P08173 whole entry, looked up): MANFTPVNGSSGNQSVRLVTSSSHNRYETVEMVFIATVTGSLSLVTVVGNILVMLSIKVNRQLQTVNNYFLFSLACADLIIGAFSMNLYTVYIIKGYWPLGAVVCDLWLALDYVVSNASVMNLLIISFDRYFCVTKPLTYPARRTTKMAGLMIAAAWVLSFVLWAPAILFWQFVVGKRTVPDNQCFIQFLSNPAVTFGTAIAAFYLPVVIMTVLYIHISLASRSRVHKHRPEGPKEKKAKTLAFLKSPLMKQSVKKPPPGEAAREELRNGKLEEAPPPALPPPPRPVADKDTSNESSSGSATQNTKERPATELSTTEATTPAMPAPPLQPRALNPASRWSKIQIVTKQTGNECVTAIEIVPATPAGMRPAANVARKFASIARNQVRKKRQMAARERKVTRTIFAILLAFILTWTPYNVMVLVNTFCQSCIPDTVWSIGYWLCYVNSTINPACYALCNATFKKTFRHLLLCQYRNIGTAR
M4 antag = antagonists of human muscarinic M4 receptor (CHRM4). CHO-hM4 cells, ACh EC80, Fluo-8 calcium fluorescence. inhibition, % at 3 µM. 0.73% of 360,000 active;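 active = inhibition above its plate's cutoff, the mean inhibition of sample wells plus 3 SD, cut at about 27% in these data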;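 also: 0% = acetylcholine EC80 with DMSO and 100% = DMSO without agonist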
CHO-K1 Ca antag = M1 antagonist counterscreen hit in parental CHO-K1 cells; ATP-induced calcium, Fluo-8 fluorescence; inhibition, % at 3 µM; AID 602250; 0.6% of 360,000 active;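 active = inhibition above a per-plate cutoff, the plate's mean sample inhibition plus 3 SD, cut at about 24% in these data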;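 also: 0% = DMSO plus EC80 ATP and 100% = DMSO alone without ATP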
CHO-K1 Ca ag = nonselective activator or artifact in parental CHO-K1 cells | 0.48% of 360,000 active | activation, % at 3 µM | Fluo-8 calcium fluorescence; scaled to maximal ATP response, vehicle zero | AID 602248; in the data active = activation above about 15%;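 also: untransfected CHO-K1 host cells lacking M1 receptor as counterscreen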
CHO-K1 Ca PAM = counter-screen for M1 PAMs: effect in parental CHO-K1 cells; ATP EC20, Fluo-8 calcium fluorescence; 0% at ATP EC20, 100% at ATP max; activation, % at 3 µM; 0.02% of 360,000 active; AID 602247;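 active = activation above the run cutoff, the mean activation of all test compounds plus 3 SD, cut at about 40% in these data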;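 also: peak over basal fluorescence ratio in a 140 s read after ATP addition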
M4 ag = CHRM4 agonism in calcium assay; activation, % at 3 µM; AID 624127; CHO-K1 hM4/Gqi5, Fluo-8 calcium fluorescence; vehicle 0%, full acetylcholine response 100%; 0.14% of 360,000 active; P08173;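 active = activation above the run mean over all test wells plus 3 SD, cut at about 32% in these data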;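 also: peak over basal fluorescence ratio per well then scaled between controls; 0% = DMSO wells and 100% = acetylcholine at EC100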
Numbers without * were called inactive; . = not tested or not shown. Hits are enriched below; roughly 2% of the tested compounds scored in any of these assays.

SMILES | CHRM4 PAM | M4 antag | CHO-K1 Ca antag | CHO-K1 Ca ag | CHO-K1 Ca PAM | M4 ag
Cn1cc(Br)c(C(=O)Nc2ncc(Br)s2)n1 | 8.0 | -9.8 | -3.6 | -0.1 | 17.4 | 1.0
O=C(O)CCCN1C(=O)NC2NC(=O)NC21 (centres undefined) | 8.7 | -18.1 | 34.4* | -0.2 | -6.8 | 0.5
Cc1ccccc1NC(=O)CSc1nnnn1C | 5.4 | -4.0 | 2.2 | -0.2 | -2.4 | 0.1
CC(=O)Nc1ccc(NC(=O)Cn2c(=O)n(-c3ccccc3)c(=O)c3oc4ccccc4c32)cc1 | 3.0 | -1.3 | 0.6 | 15.3* | 17.2 | 0.6
Clc1ccc(CSc2nnc(-c3ccncc3)o2)c(Cl)c1 | 32.3* | 14.4 | 15.3 | 0.1 | -9.4 | 0.1
COCCn1c2nc(=O)n(-c3ccccc3)c(=O)c-2nc2ccccc21 | -12.2 | 17.3 | 9.7 | 72.7* | 7.6 | 65.2*
O=C1NC[C@@H](CCCCN2C[C@H](Cc3ccc(O)cc3)N(CCC3CCCCC3)C(=O)C2=O)N(Cc2ccccc2)C1=O | -2.3 | 6.8 | 2.8 | 1.6 | -0.8 | 2.5
CCC(C(=O)Nc1ccc(C(=O)Nc2ccccc2C(=O)O)cc1)c1ccccc1 (centres undefined) | 17.3* | -2.9 | -9.9 | -0.9 | 1.3 | -2.2
Cc1cc(NC(=O)c2ccc3c(c2)C(=O)N(C2CCCCC2)C3=O)no1 | -3.9 | -3.3 | -9.5 | -0.5 | 12.9 | -0.3
Cc1cccc(C)c1NC(=O)CN1CCN(C(=O)CN2C(=O)NC3(CCCCC3C)C2=O)CC1 (centres undefined) | 22.6* | -11.0 | -10.4 | 0.1 | -13.1 | 0.6
COc1ccc(OC)c(CCNC(=O)CCCc2nnc3n(C)c(=O)c4sccc4n23)c1 | -0.7 | -3.3 | 1.4 | 0.4 | 8.5 | 1.4
COc1ccccc1NC(=O)Nc1nc(C(N)C(C)C)cs1 (centres undefined) | 3.1 | -3.6 | -9.4 | 0.6 | 16.4 | 3.0
Cc1ccc(S(=O)(=O)Nc2c3ccccc3nc(=O)n2-c2ccccc2)cc1 | -6.7 | 0.5 | 26.0* | 1.2 | -7.1 | 5.8
COc1ccc(C2=NS(=O)(=O)N(C)C(C(=O)N3CCC(C(N)=O)CC3)=C2)cc1 | -12.5 | 33.9* | 0.8 | -0.2 | 0.6 | 1.0
O=[N+]([O-])c1ccccc1S(=O)c1ccccc1[N+](=O)[O-] | 6.6 | 0.4 | -6.5 | 1.0 | 15.0 | 2.3
C=C1SC(Nc2c(C)cccc2C)=NC12CCCCC2 | -15.0 | 29.2* | 3.4 | 0.8 | -5.4 | -0.7
CCOC(=O)c1csc(NC(=O)c2ccc(S(=O)(=O)N(CC)CC)cc2)n1 | -11.7 | 6.7 | -10.3 | 15.3* | 14.1 | 2.9
CCCOc1ccc(N2C(=O)CC(N3CCN(c4ccc([N+](=O)[O-])cc4)CC3)C2=O)cc1 (centres undefined) | -5.5 | -9.8 | 1.8 | 24.7* | 12.0 | 9.9
CCOC(=O)c1ccccc1NC(=O)CSc1nnnn1C | 18.9* | -0.1 | -16.9 | 0.1 | 22.0 | 0.3
COc1ccc(N2C(=O)S[C@@H]3CS(=O)(=O)C[C@@H]32)cc1 | -1.6 | 3.6 | -10.8 | 0.4 | 20.9 | 0.3
COc1ccc(CN2CCC3CC2c2cc(Cl)ccc23)cc1 (centres undefined) | 0.7 | -8.0 | -13.6 | 1.1 | 25.3 | 2.3
O=C(CCl)Nc1ccccc1C(=O)c1ccccc1 | 19.8* | -6.0 | -17.1 | 1.3 | 19.6 | 0.2
CCOC(=O)C1[C@H]2C(=O)N(C(C)c3ccc(OC)cc3)C[C@]23C=C[C@H]1O3 (some centres undefined) | -32.4 | 74.7* | -9.3 | 1.0 | 27.5 | 0.1
Cc1ccc(C(=O)c2cn[nH]c2-c2cc(Cl)ccc2O)cc1 | -6.9 | -5.1 | 0.1 | 18.5* | 16.4 | 3.7
O=S(=O)(NC1CCCCC1)c1ccc(N2CCOCC2)nc1 | -11.0 | -6.2 | -4.2 | 19.3* | 19.9 | 4.4
SMILES | CHRM4 PAM | M4 antag | CHO-K1 Ca antag | CHO-K1 Ca ag | CHO-K1 Ca PAM | M4 ag
CCCC(=O)OCCNc1cc(Sc2nc3ccccc3[nH]2)c2nonc2c1[N+](=O)[O-] | -13.6 | 54.8* | 18.8 | 0.5 | -8.1 | 3.7
CC1=NN(c2ccccc2)C(=O)/C1=C\C=C1/N(C)c2ccccc2C1(C)C | -10.2 | -3.9 | 13.6 | 32.0* | -1.5 | 24.9
COc1ccc(CCNC(=O)CN2C(=O)NC3(CCOc4ccccc43)C2=O)cc1 (centres undefined) | 6.5 | 2.8 | -10.5 | 1.6 | 15.5 | 0.8
Cc1cc(C)c(S(=O)(=O)Nc2ccccc2-c2ccccc2)c(C)c1 | -1.9 | 8.9 | -22.0 | 0.5 | 44.2* | -1.2
CCCNC(=O)C1(C)CCCN(C(=O)c2cc(C(C)(C)C)nn2C)C1 (centres undefined) | -1.7 | -6.9 | -3.9 | 0.7 | 0.6 | 0.7
COc1ccc(CNC(=O)c2ccc(Cn3cc(Br)cn3)o2)cc1 | 1.5 | 2.3 | -4.3 | 1.2 | -21.6 | 0.9
CC(C)(C)NC(=O)C(c1cccc2ccccc12)n1c(=O)c(-c2ccco2)nc2ccccc21 (centres undefined) | -2.2 | 4.0 | . | . | . | 0.6
CCN(CC)CCOC(=O)C1(c2ccc([N+](=O)[O-])cc2)CCCC1 | -16.9 | 49.0* | -5.5 | 0.5 | 8.0 | 1.8
COc1cc(C2CC(=O)C=C(O)C2)cc(OC)c1OC (centres undefined) | -3.0 | 9.4 | 24.8* | -0.6 | -8.5 | -0.5
CCC(C)NC(=O)C1CCN(S(=O)(=O)c2cc([N+](=O)[O-])ccc2Cl)CC1 (centres undefined) | -6.8 | -7.6 | -11.0 | 0.7 | 21.2 | 2.5
CN(C)CCCn1c(SCc2c(Cl)cccc2Cl)nnc1-c1ccncc1 | 22.4* | 14.8 | -2.0 | 0.0 | 15.9 | 4.3
Cc1ccc(S(=O)(=O)N2CCC(c3nnc(SCCN4CCCC4)n3C)CC2)cc1 | -10.5 | 11.4 | -3.7 | 0.7 | 14.7 | -0.1
C[C@@]12C(=O)Nc3ccc(F)cc3C(=O)N1[C@H]1c3cc(Cl)ccc3OC[C@@H]1[C@@H]2c1ccccc1 | -10.5 | 16.4 | -22.9 | 0.9 | 22.2 | 1.6
CCOC(=O)c1cc(CC)sc1NC(=O)c1ccc(N2C(=O)CCC2=O)cc1 | 9.5 | -0.5 | -24.3 | 0.3 | 17.9 | 1.6
Cc1ccccc1NC1=NCC(c2ccc([N+](=O)[O-])cc2)S1 (centres undefined) | -10.6 | 9.4 | -16.3 | 19.2* | 24.8 | 15.7
CC(C)c1ccc(OCC(=O)NC(=S)Nc2ccc3c4c(cccc24)CC3)cc1 | 4.7 | 29.6* | -2.2 | 0.5 | 16.2 | 1.8
COc1ccc(N/C(N)=N/c2nc(C)cc(C)n2)cc1 | -9.9 | 14.1 | 18.9 | 6.7 | -5.3 | 7.1
O=c1[nH]cnc2c1C1(CCCC1)Cc1ccccc1-2 | 11.1 | 4.1 | 43.6* | 2.1 | 5.4 | 1.1
Cc1nn(CCOc2cccc(Br)c2)c(C)c1[N+](=O)[O-] | -1.5 | -4.3 | -21.7 | 0.3 | 26.4 | 1.2
COc1ccc(NC(=O)COc2ccc(/C=N/O)cc2OC)cc1 | 8.5 | -12.2 | -10.4 | 1.8 | 11.3 | 9.3
